# Screening data: PubChem BioAssay, National Center for Advancing Translational Sciences (NCATS)
# Sm TGR inh – blocks Schistosoma mansoni thioredoxin glutathione reductase. Q962Y6. purified TGR, DTNB reduction, TNB absorbance 405 nm. Potency, µM (highest dose often 114 µM), for the others: top-dose activity change, negative = inhibition, most hits filed as inhibitors. 360,000 compounds, 3% hits. AID 485364; further: potency means the concentration at half of the fitted maximal effect; on the % scale 0 is the no-effect control and ±100 the full control effect; nearly all actives have a fitted effect of over 60% in size
#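 TGR 20 nM + NADPH 100 uM (dispensed conc.), cpd preinc 15 min RT; start with NADPH (500 uM addition) then DTNB (15 mM addition). Kinetic TNB absorbance, 405 nm filter. Four-parameter Hill fit across titration.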
# Tb PYK inh – blocks Trypanosoma brucei pyruvate kinase; Q57TT1; TbPYK enzyme, Kinase-Glo Plus ATP luminescence, 45 min; Potency, µM (series often up to 76.8 µM), inactives show at the highest dose activity, negative = inhibition, usual class: inhibitors; 410,000 compounds, 0.12% hits; AID 624173; further: potency means the concentration at half of the fitted maximal effect; on the % scale 0 is the no-effect control and ±100 the full control effect; nearly all actives have a fitted effect of over 50% in size
#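 Screened from lowest to highest concentration, compounds were pinned into TbPYK/substrate mixtures, and ADP (130 uM final) was added. Plates sat at room temperature for 45 min prior to Kinase-Glo Plus detection by luminescence.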
# Giardia FBPA inh-1 – inhibitors of Giardia lamblia fructose-1,6-bisphosphate aldolase; Potency, µM (highest dose often 59.6 µM), without a hit: at the top dose activity, negative = inhibition, most hits filed as inhibitors; purified Giardia FBPA; A8B2U2; 290,000 compounds, 0.71% hits; further: potency means the concentration at half of the fitted maximal effect; on the % scale 0 is the no-effect control and ±100 the full control effect; nearly all actives have a fitted effect of over 55% in size
# Target sequence (A8B2U2 whole entry, looked up): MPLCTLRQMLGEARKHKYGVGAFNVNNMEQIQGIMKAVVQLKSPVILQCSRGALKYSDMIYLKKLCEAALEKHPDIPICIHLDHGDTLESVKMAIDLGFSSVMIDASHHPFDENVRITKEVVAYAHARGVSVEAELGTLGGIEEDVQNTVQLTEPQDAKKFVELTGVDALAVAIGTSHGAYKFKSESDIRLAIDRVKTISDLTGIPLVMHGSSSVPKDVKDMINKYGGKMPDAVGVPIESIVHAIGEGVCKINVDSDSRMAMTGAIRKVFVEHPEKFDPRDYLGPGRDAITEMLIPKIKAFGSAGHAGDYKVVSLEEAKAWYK
#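 40 nM FBPA preincubated 10 min at RT with compound (up to 57.5 uM final), then substrate plus GAPDH/TPI/NAD/arsenate coupling and diaphorase/resazurin added. Fluorescence read after 20 min at RT, 525/598 nm.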
# LmPK inh – blocks Leishmania mexicana pyruvate kinase activity; Q27686; purified LmPK, Kinase-Glo ATP luminescence, 1 h; Potency, µM (series often up to 57.5 µM), for inactives: top-dose activity change, negative = inhibition, usual class: inhibitors; 290,000 compounds, 0.37% hits; further: potency means the concentration at half of the fitted maximal effect; on the % scale 0 is the no-effect control and ±100 the full control effect
#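 Purified LmPK (0.1 nM) converted ADP (0.1 mM) to ATP with PEP (0.5 mM) in imidazole buffer pH 7.2 with KCl and MgCl2, 1 h at room temperature. ATP was read by Kinase-Glo luminescence; data normalized to uninhibited and no-enzyme controls.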
# Shiga toxin inh – inhibitors of Shiga toxin in Vero cells; Vero cells, Shiga toxin protein synthesis inhibition reporter; inhibition, % at 38.7 µM; 290,000 compounds, 9.2% hits; AID 2315; in the data active means inhibition mostly above about 28%, no sharp cut-off; inactive means mostly below about 43%; further: 0% is about no effect
# CHX counter-1 – counter-screen for Shiga toxin inhibitors: cycloheximide protein synthesis inhibition | cell reporter, cycloheximide protein synthesis inhibition counterscreen | max response, % | 300,000 compounds, 12% hits | AID 2314; in the data active means max response mostly above about 13%, no sharp cut-off; inactive means mostly below about 14%; further: read at 38.3 µM for the half of the compounds with a filed dose; 0% is about no effect
# LmPK confirm – Inhibits Leishmania mexicana pyruvate kinase, confirmation | shares compounds with LmPK inh | 150 compounds, 40% hits | purified LmPK, Kinase-Glo ATP luminescence, 1 h | Potency, µM (top dose mostly 57.5 µM), for inactives: at the top dose activity change, negative = inhibition, actives largely listed as inhibitors;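 active means compounds giving a full or partial concentration-response curve, as inhibitors or activators; inconclusive means weak, top-dose-only or unclear curve responses; inactive means no response at any tested dose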
# CHX counter-2 – protein synthesis counter-screen activity for Shiga toxin hits; shares compounds with Shiga toxin inh; Cycloheximide counterscreen, protein synthesis reporter, Shiga toxin assay; Potency, µM (series often up to 38.3 µM), for the others: top-dose activity (activation), usual class: activators; 510 compounds, 3% hits; AID 2318; calls by dose curve; further: potency means the concentration at half of the fitted maximal effect; 0% is about no effect
# Giardia growth – blocks growth of Giardia lamblia trophozoites | shares compounds with Giardia FBPA inh-1 | Giardia lamblia trophozoite growth inhibition | Potency, µM (series often up to 57.5 µM), for inactives: top-dose activity change, negative = inhibition, actives largely listed as inhibitors | 1,500 compounds, 5% hits | AID 2785;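 further: potency means the concentration at half of the fitted maximal effect; trophozoites exposed to compound for 48 h at 37 °C; on the % scale 0 is the no-effect control and ±100 the full control effect; nearly all actives have a fitted effect of over 70% in size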
# Mammalian tox – counter-screen for Giardia aldolase inhibitors: mammalian cell toxicity. shares compounds with Giardia FBPA inh-1. mammalian cell viability counter-screen, qHTS. Potency, µM (titrated, usually from 57.5 µM), inactives show at the highest dose viability change, negative = toxicity, hits mostly inhibitors. 1,500 compounds, 4% hits;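 further: Chinese hamster ovary cells used as mammalian cytotoxicity surrogate; viability measured as cellular ATP by luminescence; potency means the concentration at half of the fitted maximal effect; compound exposure lasted 48 h before reading; on the % scale 0 is the no-effect control and ±100 the full control effect; nearly all actives have a fitted effect of over 60% in size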
# Giardia FBPA inh-2 – confirmation of Giardia fructose-bisphosphate aldolase inhibitors; shares compounds with Giardia FBPA inh-1; 1,500 compounds, 5% hits; Potency, µM (titrated, usually from 57.5 µM), inactives show at the top dose activity change, negative = inhibition, most hits filed as inhibitors; purified Giardia aldolase enzyme activity, qHTS; AID 2787; further: potency means the concentration at half of the fitted maximal effect; on the % scale 0 is the no-effect control and ±100 the full control effect; nearly all actives have a fitted effect of over 45% in size
# Rabbit aldolase – blocks rabbit muscle aldolase in Giardia aldolase selectivity test | Potency, µM (series often up to 57.5 µM), without a hit: top-dose activity, negative = inhibition, usual class: inhibitors | 1,500 compounds, 4% hits | Rabbit muscle FBPA enzyme inhibition, selectivity counter-screen | shares compounds with Giardia FBPA inh-1 | AID 2794; further: potency means the concentration at half of the fitted maximal effect; on the % scale 0 is the no-effect control and ±100 the full control effect; nearly all actives have a fitted effect of over 60% in size
# Target sequence (P00883 whole entry, looked up): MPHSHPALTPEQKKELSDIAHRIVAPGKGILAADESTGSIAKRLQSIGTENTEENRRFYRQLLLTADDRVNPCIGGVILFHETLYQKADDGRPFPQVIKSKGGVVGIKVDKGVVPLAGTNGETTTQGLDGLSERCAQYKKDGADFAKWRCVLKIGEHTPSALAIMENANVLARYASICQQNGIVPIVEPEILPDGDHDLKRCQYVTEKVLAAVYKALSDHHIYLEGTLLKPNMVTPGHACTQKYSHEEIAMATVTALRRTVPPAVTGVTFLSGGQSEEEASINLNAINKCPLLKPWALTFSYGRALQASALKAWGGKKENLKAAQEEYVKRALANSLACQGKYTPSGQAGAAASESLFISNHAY
# GAPDH coupling – GAPDH inhibition flagged for Giardia aldolase hits. AID 2795. 1,500 compounds, 6% hits. GAPDH coupling enzyme counterscreen, biochemical, qHTS. Potency, µM (top dose mostly 57.5 µM), without a hit: at the top dose activity change, negative = inhibition, hits mostly inhibitors. shares compounds with Giardia FBPA inh-1; further: potency means the concentration at half of the fitted maximal effect; on the % scale 0 is the no-effect control and ±100 the full control effect; nearly all actives have a fitted effect of over 55% in size
# * marks the source's active call; other numbers are inactive results; ? = inconclusive; nt = no result shown; [ ] = dose if it differs, or a comment. The entries come from a sample that favours hits as a whole. Unless noted, the call rests on the fitted dose curve; in most records, active means well fitted curve in the direction sought with a large enough effect; inconclusive means small, poorly fitted or top-dose-only effect, or another doubt; inactive means no such curve, though single readings can be large; an effect the other way counts as inactive or inconclusive.
SMILES,Sm TGR inh,Tb PYK inh,Giardia FBPA inh-1,LmPK inh,Shiga toxin inh,CHX counter-1,LmPK confirm,CHX counter-2,others
O=C(NC(=O)c1ccccc1)Nc1ccccn1,-11%,nt,nt,4.5µM*,-2,27,13µM*,nt,
O=C1C(Cl)=C(NC(=O)c2ccccc2)C(=O)C(Cl)=C1NC(=O)c1ccccc1,?,?,5.6µM*,1.1µM*,60,18*,?,nt,Giardia growth=-12%;Mammalian tox=?;Giardia FBPA inh-2=0.79µM*;Rabbit aldolase=3.5µM*;GAPDH coupling=1.4µM*
O=C(Nc1ccc(Cl)cc1Cl)c1cc(S(=O)(=O)N2CCc3ccccc32)ccc1F,3%,-15%,nt,nt,nt,nt,nt,nt,
Cc1cccc(NC(=O)NCCc2ccc(Cl)cc2)c1,nt,3%,2%,4%,17,14,nt,nt,
CC(C)[C@H](N)c1nnc(SCc2ccc(Cl)cc2)o1,-34%,0%,-4%,-1%,-12,-4,-2%,nt,
CCN(CC)CC(=O)Nc1ccc(-c2nc3cc(NC(=O)CN(CC)CC)ccc3o2)cc1,-2%,-1%,-2%,-1%,81*,8,nt,2%,
CCC(C)C1C(C#N)=C(N)OC2=C1C(=O)CC(C)(C)C2 (stereo not drawn),3%,0%,-4%,5%,14*,-2,nt,-2%,
COc1ccc(C)cc1NS(=O)(=O)c1ccc2oc(=O)c3ncn(C)c3c2c1,4%,-14%,nt,nt,nt,nt,nt,nt,
N#CCCN(C(=O)COC(=O)c1nc(Cl)ccc1Cl)c1ccccc1,-2%,-1%,nt,nt,nt,nt,nt,nt,
COc1ccc(C(=O)Nc2scc(-c3ccc(Cl)cc3Cl)c2C(N)=O)cc1,-25%,4%,-7%,5%,153*,44*,0%,nt,
Cc1nc(N/N=C/c2ccccn2)sc1C,-8%,?,-22%,10µM*,0,7,18µM*,nt,
O=C(CN1CCN(c2ncc(C(F)(F)F)cc2Cl)CC1)NC(=O)NCc1ccccc1,-24%,-2%,1%,5%,68*,2,nt,0%,
Cn1c(N=Nc2ccccc2)nc2ccccc21,-3%,14µM*,-23%,2.2µM*,14,40,7.3µM*,nt,
Cc1ccc(S(=O)(=O)NCCC(=O)NCCc2ccc(S(N)(=O)=O)cc2)cc1C,nt,4%,nt,nt,nt,nt,nt,nt,
Cc1ccc(C)c(CN2C(=O)c3ccccc3S(=O)(=O)c3ccc(C(=O)NCCC4=CCCCC4)cc32)c1,-4%,-9%,nt,nt,nt,nt,nt,nt,
CCOc1ccc(CNC(=O)c2oc3c(c2C)-c2nn(Cc4cccc(Cl)c4)cc2CC3)cc1,?,0%,nt,nt,nt,nt,nt,nt,
Cc1cnc(NC(=O)c2c(Cl)cnn2C)s1,0%,-8%,nt,-6%,40*,6,nt,1%,
CCc1nn(CCCC(=O)NCc2ccco2)c(=O)c2cc3occc3n12,-17%,0%,13%,-4%,-3,18,nt,nt,
Cc1ccc(S(=O)(=O)/N=C2/C=C(Sc3ncn[nH]3)C(=O)c3ccccc32)cc1,0.32µM*,7.9µM*,0.45µM*,7.1µM*,51,33*,4.6µM*,nt,Giardia growth=7.1µM*;Mammalian tox=20µM*;Giardia FBPA inh-2=2.5µM*;Rabbit aldolase=10µM*;GAPDH coupling=3.2µM*
Cc1ccc(NC2=NCC(=O)N2C2CCCC2)cc1,nt,-6%,-6%,0%,58*,7,nt,-2%,
CCOc1ccc(C(=O)N2CCC(c3noc(-c4ccc(S(=O)(=O)N5CCCC5)cc4)n3)CC2)cc1,2%,3%,nt,nt,nt,nt,nt,nt,
FC(F)(F)c1cccc(-c2nnn3c2nc(NC2CCCCC2)c2ccccc23)c1,-3%,-2%,nt,nt,nt,nt,nt,nt,
CCOC(=O)c1ccc(NC(=O)CSc2ccc3ccccc3n2)cc1,8%,?,nt,nt,nt,nt,nt,nt,
CCOC(=O)C1=C(O)/C(=C\c2ccc(CNC(=O)C(=O)Nc3ccccc3)o2)N=C1C,8.9µM*,-12%,?,2%,42*,4,nt,1%,
Cc1cc(Cl)ccc1NC(=O)CN1CCC(C(O)(c2ccccc2)c2ccccc2)CC1,3%,0%,-3%,6%,122*,-5,nt,-2%,
SMILES,Sm TGR inh,Tb PYK inh,Giardia FBPA inh-1,LmPK inh,Shiga toxin inh,CHX counter-1,LmPK confirm,CHX counter-2,others
CC1=NN(c2nc3ccccc3[nH]2)C(=O)/C1=C/N(C)C,5%,?,16µM*,14µM*,2,-5,7.3µM*,nt,Giardia growth=40µM*;Mammalian tox=4.5µM*;Giardia FBPA inh-2=3%;Rabbit aldolase=-1%;GAPDH coupling=-14%
COc1cccc(/C=C/C(=O)c2cccc([N+](=O)[O-])c2)c1,nt,2%,-6%,-8%,51*,7,nt,0%,
CC(=O)c1cc2ccccc2oc1=O,-6%,1%,9%[21.7 µM],nt,nt,nt,nt,nt,
Cc1cccc(N(CC(O)Cn2c3ccccc3c3ccccc32)S(=O)(=O)c2ccc(F)cc2)c1 (stereo not drawn),13%,2%,nt,nt,nt,nt,nt,nt,
O=C1C=CC(=O)N1CCCCCCN1C(=O)C=CC1=O,-9%,10µM*,-2%,?,-19,-9,?,nt,
CCOC(=O)CNS(=O)(=O)c1cc(-c2nn(C)c(=O)c3ccccc23)ccc1C,-3%,-10%,-12%,2%,-9,-2,7%,nt,
CC(C)Cc1nc2oc3c(NCC4CCCO4)ncnc3c2c2c1CCC2 (stereo not drawn),2%,3%,-6%,5%,58*,-4,nt,-4%,
